# Compound activity deposited in PubChem BioAssay by National Center for Advancing Translational Sciences (NCATS).
# In the library only some 7.3% were active in any assay of this set; here they are far more common.
# NPC1 promoter act – qHTS Assay for NPC1 Promoter Activators; Huh7 NPC1 promoter luciferase reporter, 24 h; Potency, µM (series often up to 9.22 µM), for inactives: at the highest dose activation, hits mostly activators; actives 2.4% (n = 320,000); also: % of control where 0% means no effect; nearly all actives have a fitted effect of over 60% in size
#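 Huh7 reporter cells (NPC1 promoter driving luciferase) are dosed with compound for 24 h at 37 °C, 5% CO2; luciferase detection reagent is then added and luminescence measured after 10 min at ambient temperature.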
# SMN2 splice up – qHTS Assay for Enhancers of SMN2 Splice Variant Expression. Potency, µM (doses to about 46.1 µM), inactives show at the highest dose activity change, positive = activation, most hits filed as activators. AID 1458, 2008. actives 2.8% (n = 210,000). HEK293 SMN2-luciferase splicing reporter, luminescence, 30-36 h; also: % of control where 0% means no effect; nearly all actives have a fitted effect of over 55% in size
#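 HEK293 cells carry an SMN2 […]–luciferase reporter in which exon 7 inclusion puts luciferase in frame. Cells were plated 10-12 h before compound addition, then incubated 30-36 h at 37C. ONE-Glo luminescence was read; sodium butyrate at 4.5 mM final served as control.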
# Luc counter – Counterscreen for Luciferase (Kinase-Glo TM) Inhibition; Luciferin 4-monooxygenase (Photuris pensylvanica), Q27757; Kinase-Glo luciferase, ATP luminescence, 8 min; Potency, µM (series often up to 38.3 µM), for inactives: at the highest dose activity change, negative = inhibition, usual class: inhibitors; actives 0.28% (n = 200,000); also: % is scaled to controls: 0 for no effect and ±100 for the full control effect; nearly all actives have a fitted effect of over 60% in size
#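 Compound is pinned into ATP-containing buffer (10 uM ATP, imidazole pH 7.2, 7 mM MgCl2). Kinase-Glo luciferase reagent is then added. Light output is recorded following an 8-min room-temperature incubation.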
# FLuc counter – qHTS profiling assay for firefly luciferase inhibitor/activator using purifed enzyme and Km concentrations of substrates (counterscreen for miR-21 project); actives 6.9% (n = 360,000); purified FLuc, Km substrates, luminescence inhibition; Potency, µM (top dose mostly 57.5 µM), inactives show top-dose activity change, negative = inhibition, most hits filed as inhibitors; Luciferin 4-monooxygenase (Photinus pyralis), P08659; AID 588342, 2011;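 also: plate controls were vehicle for no effect and reference inhibitor for full effect; nearly all actives have a fitted effect of over 55% in size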
# Target sequence (P08659 whole entry, looked up): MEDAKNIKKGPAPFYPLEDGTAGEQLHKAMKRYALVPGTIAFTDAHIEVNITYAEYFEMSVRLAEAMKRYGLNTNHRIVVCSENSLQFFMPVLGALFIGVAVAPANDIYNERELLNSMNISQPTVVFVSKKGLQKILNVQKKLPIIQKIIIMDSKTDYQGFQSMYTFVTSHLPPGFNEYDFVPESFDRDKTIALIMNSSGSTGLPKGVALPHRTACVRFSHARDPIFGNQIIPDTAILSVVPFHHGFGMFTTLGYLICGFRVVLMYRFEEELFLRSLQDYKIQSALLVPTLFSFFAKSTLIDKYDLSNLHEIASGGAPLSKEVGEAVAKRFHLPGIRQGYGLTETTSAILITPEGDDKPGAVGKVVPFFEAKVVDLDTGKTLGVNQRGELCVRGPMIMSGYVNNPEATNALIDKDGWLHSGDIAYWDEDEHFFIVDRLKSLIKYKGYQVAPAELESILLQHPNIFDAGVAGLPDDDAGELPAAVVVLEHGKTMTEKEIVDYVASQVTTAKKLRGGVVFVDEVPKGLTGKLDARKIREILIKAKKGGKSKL
#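 Purified P. pyralis luciferase (10nM final) with 10uM D-luciferin and 10uM ATP (Km levels) in 50mM Tris acetate pH 7.5, 10mM Mg acetate, 0.01% Tween-20, 0.05% BSA; qHTS 6-point titration, ~60 µM downward; luminescence read.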
# ELG1 genotoxic – qHTS screen for small molecules that induce genotoxicity in human embryonic kidney (HEK293T) cells expressing luciferase-tagged ELG1 | HEK293T ELG1-luciferase reporter, luminescence, 16 h | Potency, µM (series often up to 46 µM), inactives show at the highest dose activity change, positive = activation, hits mostly activators | actives 1.3% (n = 330,000) | AID 504466, 2011; also: % of control where 0% means no effect; nearly all actives have a fitted effect of over 60% in size
#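 Reporter readout depends on ELG1 protein level, which increases with genetic stress. After 16 hr compound exposure at 37 °C, luciferase activity was quantified using ONE-Glo.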
# Rab9 prom act – qHTS Assay for Rab9 Promoter Activators | Huh7 Rab9 promoter-luciferase reporter, luminescence, 24 h | Potency, µM (series often up to 9.22 µM), without a hit: top-dose activation, negative = inhibition, most hits filed as activators | actives 2.8% (n = 320,000); also: % of control where 0% means no effect; nearly all actives have a fitted effect of over 60% in size
#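 Cell-based reporter: Huh7 stable for Rab9 promoter-driven luciferase, plated in reduced-serum medium with 10% FBS at 1500 cells/well, compound-treated 24 h at 37 °C, luminescence read after 10 min reagent.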
# Active calls of the source: *; ? = inconclusive; . = not tested or not shown; [ ] = another dose, or the depositor's remark. Calls follow the shape of the dose curve; as a rule, active = well fitted curve in the direction sought with a large enough effect; inconclusive = small, poorly fitted or top-dose-only effect, or another doubt; inactive = no such curve, though single readings can be large; an effect the other way counts as inactive or inconclusive. Potency is read from the fitted curve at half-maximal effect.
SMILES,NPC1 promoter act,SMN2 splice up,Luc counter,FLuc counter,ELG1 genotoxic,Rab9 prom act
Cc1cc2nc(-c3ccc(SCC(=O)Nc4ccc(S(=O)(=O)N5CCCC5)cc4)nc3)[nH]c2cc1C,2.51µM*,12.6µM*,-20.8%,0.301µM*,?,2µM*
C[C@@]12C(=O)OC(=O)[C@]1(C)[C@H]1CC[C@@H]2O1,.,-50.0%[20.6 µM],-2.9%[17.1 µM],.,.,.
CCOC(=O)CCCCN(Cc1ccccc1F)S(=O)(=O)c1ccc(F)c(C(=O)Nc2cc(Cl)cc(Cl)c2)c1,.,.,.,-4.5%,.,.
Cc1ccc(/C(N)=N/OC(=O)c2cccs2)cc1,?,26.3%[1.84 µM],-11.0%,1.9µM*,14.6µM*,4.47µM*
Cc1ccc(-c2nnc(SCc3ccccc3F)o2)cc1,0.794µM*,11.2µM*,-2.4%,?,8.2µM*,0.891µM*
Cc1sc2nc(SCC(=O)Nc3ccc(S(=O)(=O)NCCCC(=O)O)cc3)[nH]c(=O)c2c1C,-5.8%,.,.,16.9µM*,-0.4%,-11.8%
c1ccc(C2Nc3cccc4cccc(c34)N2)cc1,?,.,.,15.1µM*,-3.3%,21.9%
Cc1cc(C)c(NC(=O)Cn2nc(-c3ccncc3)ccc2=O)c(C)c1,.,.,.,-0.5%,.,.
CCc1ccccc1NC1=NCC(=O)N1Cc1ccc(OC)cc1,-2.4%,.,.,0.7%,3.3%,9.2%
CN(C)c1ccc(C2Nc3cccc4cccc(c34)N2)cc1,?,.,.,16.9µM*,?,?
COc1ccccc1NC(=O)c1ccc(CSc2ncccn2)cc1,-1.0%,.,-10.2%,16.9µM*,4.8%,-1.1%
CCOc1ccc(Br)cc1C(=O)N/N=C/c1c[nH]c2ccccc12,0.6%,.,.,2.0%,-0.7%,-3.9%
CCOC(=O)c1c(NC(C)=O)c2c3c(sc2n1Cc1nc(-c2ccccc2Cl)oc1C)CCCC3,.,-6.5%,.,-7.2%,.,.
N/C(=N\O)c1ccc(NC(=O)c2ccc(Br)o2)cc1,?,18.5%,-14.5%,16.9µM*,23.1µM*,?
CCOC(=O)c1ccc(NC(=O)c2nsc3ccccc23)cc1,.,5.62µM*,.,2.39µM*,.,.
CC(C)(C)C(=O)Nc1ccc(-c2nc3ccccc3s2)cc1,.,.,.,0.0151µM*,.,.
Fc1cccc(/C=N/Nc2cc(N3CCOCC3)ncn2)c1,1.78µM*,.,.,4.78µM*,?,2µM*
O=C1NC(=S)N/C1=C/c1cccc([N+](=O)[O-])c1,6.1%,8.7%,5.4%,4.1%,9.1%,12.0%
Cc1cc(C(=O)CSc2n[nH]c(N)n2)c(C)n1-c1cc(F)ccc1F,25.2%,13.4%,4.7%,-3.0%[2.3 µM],10.1%,?
C=CCOC(=O)N[C@H](c1cccc(C(F)(F)F)c1)C(C(C)=O)C(C)=O,.,-4.2%,4.5%,.,.,.
CC1(C)CC(=O)C2=C(C1)Nc1ccccc1N=C2,-1.1%,?,-17.8%,6.75µM*,10.6%,-2.7%
CCOC(=O)C1=C(C)N(CC(C)C)C(=O)/C1=C\c1ccc(OCC(=O)Nc2ccccc2)cc1,-8.9%,-16.5%,-2.4%,-2.9%,0.1%,-3.3%
COc1ccccc1NC(=O)Nc1nc(CC(=O)Nc2ccc(F)cc2)cs1,-3.9%,.,.,-9.7%,-3.7%,-3.4%
CCCCCCCc1ccc(-c2ccc(O)cc2)nc1,?,14.1µM*,-0.8%,19µM*,?,3.16µM*
CC(=O)c1cccc(NC(=O)c2onc(C)c2Cl)c1,20.6%,9.2%,-3.5%,-5.2%,14.9%,10.5%
SMILES,NPC1 promoter act,SMN2 splice up,Luc counter,FLuc counter,ELG1 genotoxic,Rab9 prom act
O=C(/C=C/c1ccccc1Cl)NCc1ccccc1,2.6%,15.9%,-1.6%,?,14.0%,29.5%
N/C(=N\OC(=O)Cc1ccccc1)c1cccc(Br)c1,0.0%,6.1%,3.1%,16.9µM*,7.7%,0.9%
O=C(O/N=C1\CCCc2ccccc21)c1cccs1,0.0%,0.2%,?,1.35µM*,-2.8%,-4.6%
NCCC[C@@H](N)C(=O)O,.,-7.1%[9.22 µM],-1.4%[7.66 µM],.,.,.
CN(C)S(=O)(=O)Oc1cccc(C(=O)Nc2ccc([N+](=O)[O-])cc2)c1,15.3%,-25.4%,2.5%,13.5µM*,-13.9%,?
c1ccc(CN=C2NN=C(c3ccccc3)CS2)cc1,?,?,-4.9%,19µM*,5.8%,4.47µM*
NNC(=O)CCSc1ccccc1,.,-14.1%[9.22 µM],-1.7%[7.66 µM],.,.,.
O=C(COC(=O)c1ccccc1O)NCCC1=CCCCC1,3.7%,8.9%,0.9%,?,8.7%,20.9%
COc1ccc(-c2cc(C(=O)Nc3ccc(C(N)=O)cc3)c3ccccc3n2)cc1,?,.,.,0.757µM*,6.7%,?
NS(=O)(=O)c1ccc(N=Nc2ccc(O)c3ncccc23)cc1,-39.5%,.,.,?,?,-31.7%
Cc1oc2c(c(C)cc3oc(=O)c(CC(=O)NCc4ccc(F)cc4)c(C)c32)c1C,.,9.2%,.,2.2%,.,.
CS(=O)(=O)c1ccc2nc(NC(=O)c3ccccc3)sc2c1,0.631µM*,.,.,2.13µM*,?,0.501µM*
COc1ccc(-n2nc(C(=O)NCC(=O)N3CCOCC3)c3ccccc3c2=O)c(OC)c1,-2.2%,.,.,23.9µM*,4.5%,-2.6%
N#C/C(=C\c1ccc(-c2ccccc2C(=O)O)o1)c1nc2ccccc2[nH]1,5.9%,-5.7%,.,12µM*,12.5%,0.0%
CCOC(=O)C1CCC(CN(Cc2c(Cl)cccc2Cl)S(=O)(=O)c2ccc(F)c(C)c2)CC1 (stereo not drawn),.,.,.,-1.2%,.,.
Cc1nccc(-c2ccc3c(c2)OCO3)n1,0.4%,7.0%,-3.8%,-1.2%,6.6%,3.0%
CC(C)c1noc(-c2ccccc2OCC(=O)Nc2ccc([N+](=O)[O-])cc2)n1,.,.,.,-2.4%,.,.
CCOC(=O)Cc1csc(N/N=C\c2ccc(N(C)C)cc2)n1,?,.,.,2.39µM*,7.8%,28.9%
O=C1c2ccccc2C(=O)C1c1ccncc1,1.26µM*,7.94µM*,-20.8%,3.38µM*,3.16µM*,0.501µM*
COc1ccccc1CNC(=O)CCCc1nnc2n(CC(C)C)c(=O)c3sccc3n12,.,.,.,-3.2%,.,.
Cc1ccc(C)c(NC(=O)c2cc3ccccn3n2)c1,3.55µM*,12.6µM*,-5.6%,10.7µM*,9.2µM*,2.24µM*
Cc1ccccc1NC(=O)CCc1c(C)nn(-c2ccc(N3CCCCC3)nn2)c1C,16.3%,.,.,?,1.6%[9.26 µM],19.3%
